This is an account of results in the supplement of paper PMC9801561.

± gives the standard deviation of the averaged measurements.

In experiment [1] the test system is Escherichia coli Nissle 1917. In words: area under OmniLog respiration curve over 48 h (OmniLog units x h); higher = more growth / nutrient utilisation; extreme values may be limits of the assay. The settings on record: incubation: 48 h, 37 °C.
Experiment [2] has as its system Escherichia coli Nissle 1917. The experiment is described as follows: DuctApe activity index of respiration/growth curve (0 no growth to 9 maximum) (index 0-9); higher = more growth / nutrient utilisation, active = 3 or more; extreme values may be limits of the assay. The settings on record: incubation: 48 h, 37 °C.
[3] abbreviates: nutrient role: C-Source, amino acid.
Setting [4] is: nutrient role: sole nitrogen source (pyruvate carbon).
The mark [5] stands for this setting: nutrient role: C-Source, carbohydrate.
Setting [6] is: nutrient role: sole phosphorus source (pyruvate carbon).
[7] abbreviates: nutrient role: sole sulfur source (pyruvate carbon).
[8] abbreviates: nutrient role: C-Source, carboxylic acid.
[9] abbreviates: nutrient role: C-Source, alcohol.
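Throughout, for DuctApe activity index of respiration/growth curve (0 no growth to 9 maximum): biolog PM4 phosphorus and sulfur plates, tetrazolium violet dye reduction read in the OmniLog every 15 min, kinetic curves scored by DuctApe, each plate run in triplicate.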

With `N[C@@H](Cc1c[nH]cn1)C(=O)O` [L-Histidine], the “area under OmniLog respiration curve” value in experiment [1] (setting [3]) and in experiment [1] (setting [4]) was 4.72 throughout. For the same molecule, the DuctApe activity index in experiment [2] (setting [3]) and in experiment [2] (setting [4]) was 0 (inactive) each time.
Take `NC(=O)C[C@H](N)C(=O)O` [L-Asparagine]: the “area under OmniLog respiration curve” value in experiment [1] (setting [3]) was 8660 ± 760; in experiment [1] (setting [4]), 8770 ± 1400. Moreover, the DuctApe activity index in experiment [2] (setting [3]) and in experiment [2] (setting [4]) was 8.67 (active) in each case.
With `N[C@@H](CC(=O)O)C(=O)O` [L-Aspartic acid], the entries for the “area under OmniLog respiration curve” value in experiment [1] (setting [3]) and in experiment [1] (setting [4]) were 8900 ± 710 and 8720 ± 1400, respectively. Also, the DuctApe activity index in experiment [2] (setting [3]) was 8.67 (active); in experiment [2] (setting [4]), 8.33 (active).
For `NCCCC[C@H](N)C(=O)O` [L-Lysine] the same measures were 10.5 ± 10, 301 ± 240, 0 (inactive) and 1 (inactive).
The like results for `N[C@@H](CCO)C(=O)O` [L-Homoserine] were, in that order, 4.72, 546 ± 600, 0 (inactive) and 1.33 (inactive).
Turning to `O=c1ccn([C@@H]2O[C@H](CO)[C@@H](O)[C@H]2O)c(=O)[nH]1` [Uridine], the “area under OmniLog respiration curve” value in experiment [1] (setting [5]) was determined as 9200 ± 570; in experiment [1] (setting [4]) it was 8.86 ± 7.2. In addition, the DuctApe activity index in experiment [2] (setting [5]) is 8.67 (active); in experiment [2] (setting [4]), 0 (inactive).
In the case of `CC(C)C[C@H](N)C(=O)O` [L-Leucine], the “area under OmniLog respiration curve” value came to 15.5 ± 9.5 in experiment [1] (setting [3]) and 804 ± 870 in experiment [1] (setting [4]). The DuctApe activity index in experiment [2] (setting [3]) was 0 (inactive); in experiment [2] (setting [4]) it was 1.33 (inactive).
For `N[C@@H](CO)C(=O)O` [L-Serine] the same measures were 8500 ± 700, 7360 ± 1300, 8.67 (active) and 8 (active).
With `CC(=O)N[C@H]1C(O)O[C@H](CO)[C@H](O)[C@@H]1O` (stereo partly drawn) [N-Acetyl-D-Galactosamine], the results for the “area under OmniLog respiration curve” value in experiment [1] (setting [5]) and in experiment [1] (setting [4]) were 8120 ± 580 and 992 ± 1000, respectively. The values for the DuctApe activity index in experiment [2] (setting [5]) and in experiment [2] (setting [4]) were 8 (active) and 2.33 (inactive), respectively.
Consider `O=C(O)[C@@H]1CCCN1` [L-Proline], for which the “area under OmniLog respiration curve” value was 8520 ± 530 in experiment [1] (setting [3]) and 4840 ± 1100 in experiment [1] (setting [4]). Further, the DuctApe activity index in experiment [2] (setting [3]) is 8.67 (active); in experiment [2] (setting [4]), 6 (active).
The like results for `N[C@@H](Cc1ccccc1)C(=O)O` [L-Phenylalanine] were, in that order, 8.61 ± 5.9, 4290 ± 1100, 0 (inactive) and 6 (active).
`C=C(OP(=O)(O)O)C(=O)O` [Phosphoenol Pyruvate]: the “area under OmniLog respiration curve” value in experiment [1] (setting [6]) stood at 9270 ± 480. The DuctApe activity index in experiment [2] (setting [6]) was 9 (active).
Regarding `Nc1ncnc2c1ncn2[C@@H]1O[C@H](CO)[C@@H](O)[C@H]1O` [Adenosine], the “area under OmniLog respiration curve” value in experiment [1] (setting [5]) was 9110 ± 480; in experiment [1] (setting [4]) it was 6810 ± 990. The DuctApe activity index is 8.67 (active) in experiment [2] (setting [5]) and 7.33 (active) in experiment [2] (setting [4]).
`NC(N)=O`: the “area under OmniLog respiration curve” value in experiment [1] (setting [4]) worked out at 4.72. Further, the DuctApe activity index in experiment [2] (setting [4]) was 0 (inactive).
For `CCCCS(=O)(=O)O` [Butane Sulfonic acid], in experiment [1] (setting [7]), the “area under OmniLog respiration curve” value is 7820 ± 190. Also, in experiment [2] (setting [7]), the DuctApe activity index was 8 (active).
Turning to `C[C@@H](OP(=O)(O)O)[C@H](N)C(=O)O` [O-Phospho-L-Threonine], the “area under OmniLog respiration curve” value in experiment [1] (setting [6]) was 9330 ± 620. Also, the DuctApe activity index in experiment [2] (setting [6]) was 8.67 (active).
Regarding `NO` [Hydroxylamine], in experiment [1] (setting [4]), the “area under OmniLog respiration curve” value amounted to 5.62 ± 1.6. The DuctApe activity index in experiment [2] (setting [4]) is 0 (inactive).
For the molecule `CC[C@H](O)C(=O)O` [a-Hydroxybutyric acid], the “area under OmniLog respiration curve” value in experiment [1] (setting [8]) came out at 2930 ± 240. In addition, the DuctApe activity index in experiment [2] (setting [8]) is 4 (active).
As to `OC[C@H]1O[C@H](O[C@H]2[C@H](O)[C@@H](O)[C@H](O)O[C@@H]2CO)[C@H](O)[C@@H](O)[C@@H]1O` [Maltose], the “area under OmniLog respiration curve” value in experiment [1] (setting [5]) amounted to 7970 ± 810. The DuctApe activity index in experiment [2] (setting [5]) is 7.67 (active).
On to `NCCO` [2-Aminoethanol], for which the “area under OmniLog respiration curve” value in experiment [1] (setting [9]) is 149 ± 200. In experiment [2] (setting [9]), the DuctApe activity index is 0 (inactive).
`N[C@@H](CS(=O)O)C(=O)O` [L-Cysteine Sulfinic acid]: in experiment [1] (setting [7]), the “area under OmniLog respiration curve” value came to 7460 ± 360. The DuctApe activity index in experiment [2] (setting [7]) was 7.67 (active).
Consider `CCCCCCCCCC(=O)O` [Capric acid], for which, in experiment [1] (setting [8]), the “area under OmniLog respiration curve” value was 14.2 ± 6.8. In experiment [2] (setting [8]), the DuctApe activity index was 0 (inactive).
`NCC(=O)N1CCC[C@H]1C(=O)O`: the “area under OmniLog respiration curve” value in experiment [1] (setting [3]) was determined as 7860 ± 920. The DuctApe activity index in experiment [2] (setting [3]) was 8 (active).
As for `C/C=C/C=C/C(=O)O` [Sorbic acid], the “area under OmniLog respiration curve” value in experiment [1] (setting [8]) was found to be 7.09 ± 4.1. For the same molecule, the DuctApe activity index in experiment [2] (setting [8]) was 0 (inactive).
For `O=C(O)[C@]1(O)C[C@@H](O)[C@@H](O)[C@H](O)C1` [Quinic acid] the same measures were 4.72 and 0 (inactive).
Consider `OC[C@@]12OC[C@@H](O1)[C@@H](O)[C@@H](O)[C@@H]2O` [Sedoheptulosan], for which the “area under OmniLog respiration curve” value in experiment [1] (setting [5]) came out at 201 ± 160. In addition, in experiment [2] (setting [5]), the DuctApe activity index is 1.33 (inactive).
Turning to `CC(=O)N[C@H]1[C@H]([C@H](O)[C@H](O)CO)OC(O)(C(=O)O)C[C@@H]1O` (stereo partly drawn) [N-Acetyl-Neuraminic acid], the “area under OmniLog respiration curve” value in experiment [1] (setting [8]) is 6140 ± 840. Besides, the DuctApe activity index in experiment [2] (setting [8]) was 7 (active).
For `CC(=O)CC(=O)O` [Acetoacetic acid] the same measures were 784 ± 630 and 0 (inactive).
Consider `Nc1cc[nH]c(=O)n1` [Cytosine], for which the “area under OmniLog respiration curve” value in experiment [1] (setting [4]) was found to be 5890 ± 1100. Besides, the DuctApe activity index in experiment [2] (setting [4]) was 7 (active).
On to `CC(C)[C@H](N)C(=O)O` [L-Valine], for which the “area under OmniLog respiration curve” value in experiment [1] (setting [3]) was 5.38 ± 1.1; in experiment [1] (setting [4]) it was 2650 ± 990. Moreover, the DuctApe activity index was 0 (inactive) in experiment [2] (setting [3]) and 4 (active) in experiment [2] (setting [4]).
On to `CCC(=O)O` [Propionic acid], for which, in experiment [1] (setting [8]), the “area under OmniLog respiration curve” value was determined as 7450 ± 300. Moreover, the DuctApe activity index in experiment [2] (setting [8]) was 8 (active).
On to `N[C@@H](COP(=O)(O)O)C(=O)O` [O-Phospho-L-Serine], for which, in experiment [1] (setting [6]), the “area under OmniLog respiration curve” value turned out to be 8970 ± 510. Also, the DuctApe activity index in experiment [2] (setting [6]) is 8.67 (active).
With `O=C(O)CC[C@@H](C(=O)O)N1C(=O)c2ccccc2C1=O` [N-Phthaloyl-L-Glutamic acid], the “area under OmniLog respiration curve” value in experiment [1] (setting [4]) stood at 4540 ± 1100. For the same molecule, the DuctApe activity index in experiment [2] (setting [4]) was 6 (active).
For the molecule `OC[C@H]1O[C@@H](n2cnc3c(O)nc(O)nc32)[C@H](O)[C@@H]1O` [Xanthosine], the “area under OmniLog respiration curve” value in experiment [1] (setting [4]) was 2070 ± 1300. Further, in experiment [2] (setting [4]), the DuctApe activity index was 4 (active).
As for `N[C@@H](CS)C(=O)NCC(=O)O`, the “area under OmniLog respiration curve” value in experiment [1] (setting [7]) was determined as 6960 ± 77. In addition, in experiment [2] (setting [7]), the DuctApe activity index is 7 (active).
On to `O=C(O)CC(CC(=O)O)C(=O)O` [Tricarballylic acid], for which the “area under OmniLog respiration curve” value in experiment [1] (setting [8]) was 5.51 ± 1.4. Moreover, in experiment [2] (setting [8]), the DuctApe activity index is 0 (inactive).
In the case of `NC(=O)CCCCC1CCSS1` (racemic) [DL-Lipoamide], the “area under OmniLog respiration curve” value in experiment [1] (setting [7]) turned out to be 561 ± 220. Moreover, in experiment [2] (setting [7]), the DuctApe activity index is 1 (inactive).
In the case of `N[C@@H](Cc1ccc(OP(=O)(O)O)cc1)C(=O)O` [O-Phospho-L-Tyrosine], in experiment [1] (setting [6]), the “area under OmniLog respiration curve” value was 8920 ± 320. Also, in experiment [2] (setting [6]), the DuctApe activity index is 8.67 (active).
On to `CC(O)C(C)O` (stereo not drawn) [2,3-Butanediol], for which the “area under OmniLog respiration curve” value in experiment [1] (setting [9]) was 20.2 ± 16. The DuctApe activity index in experiment [2] (setting [9]) was 0 (inactive).
For the molecule `O=C(O)c1ccccc1O` [2-Hydroxybenzoic acid], the “area under OmniLog respiration curve” value in experiment [1] (setting [8]) was 4.72. Moreover, the DuctApe activity index in experiment [2] (setting [8]) is 0 (inactive).
Consider `O=C(O)[C@H](O)[C@@H](O)[C@H](O)[C@H](O)CO[C@H]1O[C@H](CO)[C@H](O)[C@H](O)[C@H]1O` [Melibionic acid], for which, in experiment [1] (setting [5]), the “area under OmniLog respiration curve” value stood at 6790 ± 140. Moreover, the DuctApe activity index in experiment [2] (setting [5]) was 7 (active).
The like results for `CC(=O)N[C@@H](CO)[C@@H](O)[C@H](O)[C@H](O)CO` [N-Acetyl-D-Glucosaminitol] were, in that order, 4.72 and 0 (inactive).
As to `O[C@@H]1[C@@H](O)[C@@H](O)CO[C@H]1O` [L-Arabinose], the “area under OmniLog respiration curve” value in experiment [1] (setting [5]) is 8240 ± 430. In experiment [2] (setting [5]), the DuctApe activity index was 8 (active).
Turning to `COC(=O)CCC(=O)O` [Mono-Methylsuccinate], the “area under OmniLog respiration curve” value in experiment [1] (setting [8]) was 1170 ± 950. Also, the DuctApe activity index in experiment [2] (setting [8]) was 1.33 (inactive).
For `C[C@@H](O)CC(=O)O` [b-Hydroxybutyric acid] the same measures were 186 ± 53 and 1 (inactive).
In the case of `OCc1ccccc1O[C@@H]1O[C@H](CO)[C@@H](O)[C@H](O)[C@H]1O` [Salicin], the “area under OmniLog respiration curve” value in experiment [1] (setting [5]) turned out to be 4.72. In experiment [2] (setting [5]), the DuctApe activity index is 0 (inactive).
